Assay results taken from PubChem BioAssay.
Activity calls are given as the source filed them.

Tests used:
Albumin (Bos taurus) = Albumin (Bos taurus) (UniProt P02769); test: compounds binding labelled BSA control protein – biochemical, small-molecule microarray, Alexa647 label, 635/667 nm fluorescence, artefact control for SMM control protein annotation, profiling panel (AID 1118); settings: BSA-A647 binding, fluorescence 635 nm, higher = more signal;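 further: score merges 667 nm emission intensity and signal-to-noise per printed compound spot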
Sequence of Albumin (Bos taurus) (P02769 whole entry, looked up): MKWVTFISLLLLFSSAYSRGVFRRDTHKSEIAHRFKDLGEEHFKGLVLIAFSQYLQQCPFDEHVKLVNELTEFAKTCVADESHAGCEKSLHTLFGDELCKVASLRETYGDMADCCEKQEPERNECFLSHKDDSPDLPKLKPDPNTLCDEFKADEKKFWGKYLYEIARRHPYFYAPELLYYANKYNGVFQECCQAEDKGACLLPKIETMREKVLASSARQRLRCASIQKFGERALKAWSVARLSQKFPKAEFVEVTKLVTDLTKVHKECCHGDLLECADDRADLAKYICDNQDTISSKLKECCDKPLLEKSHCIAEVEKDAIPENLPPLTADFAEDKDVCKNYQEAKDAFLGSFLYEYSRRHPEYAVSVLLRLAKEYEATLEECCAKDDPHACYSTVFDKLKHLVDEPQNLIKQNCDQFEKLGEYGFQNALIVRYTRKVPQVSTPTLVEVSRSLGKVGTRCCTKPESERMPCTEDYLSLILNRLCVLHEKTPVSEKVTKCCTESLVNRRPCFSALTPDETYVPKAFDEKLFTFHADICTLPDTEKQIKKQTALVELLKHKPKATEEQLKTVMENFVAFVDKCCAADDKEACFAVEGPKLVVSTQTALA

[1] = probe aXIP binding to arrayed compounds – biochemical, NeuroSMM set, 635/667 nm fluorescence, primary screen (AID 1119); settings: small-molecule microarray, higher = more signal, called active from +8 up or from −8 down;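 further: probe is the protein aXip251-270 applied at 1 µg/mL to compound-printed slides; binding of probe to printed compounds measured as 667 nm fluorescence plus signal to noise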
[2] = probe aNOTCH3 binding on compound microarray – biochemical, small-molecule microarray, 635/667 nm fluorescence, primary screen (AID 1120); settings: higher = more signal;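 further: probe is a biotin-tagged antibody raised against NOTCH3 rather than NOTCH3 protein; score merges spot fluorescence near 667 nm with spot signal to noise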
[3] = probe aNOTCH2 binding on compound microarray – biochemical, small-molecule microarray, 635/667 nm fluorescence, primary screen (AID 1121); settings: higher = more signal;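 further: score merges feature fluorescence read at 667 nm with its signal to noise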
[4] = target: Carbonic anhydrase 2 (Homo sapiens) (UniProt P00918); test: compounds binding carbonic anhydrase 2 – biochemical, small-molecule microarray, Alexa647-labelled CAII, profiling panel (AID 1122); settings: CAII-A647 binding fluorescence, higher = more signal
[5] = COS7 lysate on small-molecule microarray, probe aHis, 635 nm (AID 1123); settings: COS7 cell lysate, fluorescence, higher = more signal;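 further: z-score combines 667nm fluorescence intensity with signal-to-noise per printed compound spot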
[6] = probe aLAP1 signal on lysate-treated microarray – cell lysate, small-molecule microarray, COS7 lysate, primary screen (AID 1124); settings: probe aLAP1, fluorescence, higher = more signal;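 further: lysate comes from COS7 cells expressing LAP1 and is applied at 0.3 µg/mL; score merges spot fluorescence near 667 nm with signal-to-noise over triplicate slides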
Sam68 (KHDRBS1) = test: compounds binding KHDRBS1 protein – biochemical, small-molecule microarray, 635 nm fluorescence, primary screen (AID 1125); settings: higher = more signal;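 further: score merges 667 nm channel intensity with signal to noise over triplicate slides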
[7] = system: Chordin-like protein 2 (CHRDL2); test: compounds binding chordin-like 2 – biochemical, small-molecule microarray, 635 nm fluorescence, primary screen (AID 1126); settings: fluorescence 635 nm, higher = more signal;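 further: printed compound slides probed with Chrdl2 protein at 4 µg/mL for 1 h at 4 C; score merges 667 nm emission intensity with signal to noise over three replicate slides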
[8] = target: Concanavalin-A (Canavalia ensiformis) (UniProt P02866); test: compounds binding concanavalin A lectin – biochemical, small-molecule microarray, Alexa647 label, 635 nm, artefact control for SMM control protein annotation, primary screen (AID 1127); settings: ConA-A647 binding fluorescence, higher = more signal;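 further: z combines 667 nm emission intensity with signal-to-noise across three replicate slides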
Sequence of Concanavalin-A (Canavalia ensiformis) (P02866 whole entry, looked up): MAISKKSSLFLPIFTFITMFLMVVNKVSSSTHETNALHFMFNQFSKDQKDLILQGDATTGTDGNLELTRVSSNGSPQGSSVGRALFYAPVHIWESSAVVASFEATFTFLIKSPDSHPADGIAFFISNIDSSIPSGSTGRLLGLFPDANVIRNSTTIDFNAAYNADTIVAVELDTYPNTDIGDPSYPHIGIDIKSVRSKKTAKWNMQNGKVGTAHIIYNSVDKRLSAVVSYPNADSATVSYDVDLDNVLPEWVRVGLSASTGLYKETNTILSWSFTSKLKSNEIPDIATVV

Compound	composite z-score (Albumin (Bos taurus))	composite Z-score [1]	composite z-score [2]	composite z-score [3]	composite z-score [4]	composite z-score [5]	composite z-score [6]	composite z-score (Sam68 (KHDRBS1))	composite z-score [7]	composite z-score [8]
C=C(CCCC)C(=O)CC[C@H](OC(C)=O)c1cccc(OCCO)c1	-1.33	-0.126 (inactive)	-0.224	-0.205	-0.361	-0.0995	-0.186	-0.11	-1.14	-0.502
CC(C)C[C@H]1NC(=O)[C@@]23C(=O)N[C@@H](Cc4ccccc4)C2[C@H](C)[C@@]2(C)O[C@H]2C3/C=C/C/C=C\CNC(=O)[C@H](Cc2ccccc2)NC1=O (stereo not given in full)	-0.188	-0.311 (inactive)	-0.0377	-0.115	0.254	0.19	-0.108	0.791	0.696	0.205
O=C1NC(=O)C2C1C=CC(C(O)C(c1ccccc1)c1ccccc1)N2Nc1ccc(Cl)cc1Cl (stereo not given)	0.766	-0.713 (inactive)	0.263	0.0409	0.584	1.84	0.0766	0.993	-0.483	0.788
COCCOC(=O)N1C(=O)[C@@]2(c3cc(C#Cc4ccc(OC)cc4)ccc31)[C@H](c1ccc(O)cc1)N1[C@H](c3ccccc3)[C@H](c3ccccc3)OC(=O)[C@H]1[C@@H]2C(=O)NC[C@H](O)c1ccccc1	0.298	0.434 (inactive)	0.385	-0.0878	0.317	1.04	0.693	1.29	0.374	1.17
COCCCN1C(=O)[C@@]2(Cc3ccccc31)c1ccccc1C(=O)N(Cc1ccccc1C(F)(F)F)[C@H]2c1ccc(CO)cc1	-0.857	0.225 (inactive)	-0.401	0.402	0.138	-0.176	-0.395	1	1.09	0.961
COc1ccc(C(O)C2C=CC3C(=O)N(C)C(=O)C3N2N2CCCCC2)c2ccccc12 (stereo not given)	0.9	0.476 (inactive)	0.432	-0.0351	0.448	2.89	-0.32	1.31	-0.147	1.21
C=CCC(OC(C)=O)[C@@H]1[C@@H](N(Cc2ccc(-c3cccc(C(F)(F)F)c3)o2)C(=O)c2ccc(-c3ccccc3)cc2)c2cc(OCCCO)ccc2N1C(=O)c1ccc(-c2ccccc2)cc1 (stereo not given in full)	0.0046	0.111 (inactive)	-0.0957	-0.126	-0.0098	0.0291	-0.128	-0.197	-0.0179	-0.639
CC(C)C(CO)N1C(=O)[C@@H]2[C@H]3C(=O)OCC=C[C@H]3OC23C=CCN(C(C)C)C(=O)[C@@H]13 (stereo not given in full)	-0.457	0.12 (inactive)	-0.149	-0.14	-0.0147	-0.312	-0.313	0.239	0.292	-0.529
[N-]=[N+]=NCc1ccccc1[C@@H]1OC(c2ccc(OCCCO)cc2)=N[C@]1(CCS(=O)(=O)c1ccccc1)C(=O)NCCN1CCOCC1	0.899	1.31 (inactive)	0.576	0.0476	0.634	2.86	0.623	1.3	0.207	1.1
C=CCOC(=O)[C@H]1[C@@H]2C(=O)O[C@@H](c3ccccc3)[C@@H](c3ccccc3)N2[C@@H](c2ccc(OCCOC(=O)[C@@H]3C[C@@H]4C(=O)N5CCC[C@H]5C(=O)N4[C@@H]3c3cccc(OCCO)c3)cc2)[C@]12C(=O)Nc1ccccc12	-0.292	0.594 (inactive)	0.336	0.0087	0.192	1.73	0.383	1.29	0.902	1.17
CCCCCCC#C[Si](O[C@H](c1ccccc1)c1cn([C@H](CO)Cc2ccccc2)nn1)(C(C)C)C(C)C	-0.188	-0.377 (inactive)	-0.158	-0.14	0.855	1	0.256	0.729	-0.346	-0.0362
O=C1OCCC/C=C\[C@H]2OC34C=CCN(c5ccc6ccccc6c5)C(=O)[C@H]3N(CCCCCCO)C(=O)[C@@H]4C12 (stereo not given in full)	0.0499	0.611 (inactive)	-0.256	-0.163	0.946	-0.0749	0.978	-0.468	-1.65	-0.83
COCCn1c(C(=O)N2CCCC2)cc2c1C[C@H]1CN(C(=O)c3ccccc3)[C@@](Cc3ccc(F)cc3)(C(=O)OC)[C@@H]21	1.02	2 (inactive)	0.309	0.11	0.827	2.96	0.406	1.32	-0.364	1
CC(C)(C)OC(=O)CC[C@]1(C(=O)O)N=C(c2ccc(OCCCO)cc2)O[C@H]1c1ccccc1N=[N+]=[N-]	0.82	0.653 (inactive)	0.786	0.473	0.838	2.95	0.781	0.889	0.0588	0.663
O=C1O[C@H](c2ccccc2)[C@H](c2ccccc2)N2[C@H]1[C@@H](C(=O)Nc1nc3ccccc3s1)[C@]1(C(=O)Nc3ccc(C#CCCO)cc31)[C@H]2c1ccc(OCCO)cc1	0.797	0.0956 (inactive)	0.134	0.0785	0.419	1.42	0.516	1.32	0.586	1.09
C#CCN(CC1=CCCCC1)[C@H](c1ccccc1Br)[C@@H](O)Cc1ccccc1	0.306	-0.356 (inactive)	-0.344	-0.177	0.345	0.545	0.0773	0.516	-0.882	-0.679
